From PubChem BioAssay
DAX1 inh-1: inhibitors of human orphan nuclear receptor DAX1 (NR0B1); P51843; HEK293 Gal4-DAX1 luciferase reporter, luminescence; inhibition, % at 6.75 µM; 340,000 compounds, 0.99% hits;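 active = inhibition above the mean over all tested compounds plus 3 SD, cut at about 4.2% in these data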;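 note: 0% = DAX1-transfected cells with DMSO and 100% = empty-vector control cells with DMSO; inhibition shows as a rise in luminescence from relieved DAX1 repression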
Target sequence (P51843 207-470 limits assumed): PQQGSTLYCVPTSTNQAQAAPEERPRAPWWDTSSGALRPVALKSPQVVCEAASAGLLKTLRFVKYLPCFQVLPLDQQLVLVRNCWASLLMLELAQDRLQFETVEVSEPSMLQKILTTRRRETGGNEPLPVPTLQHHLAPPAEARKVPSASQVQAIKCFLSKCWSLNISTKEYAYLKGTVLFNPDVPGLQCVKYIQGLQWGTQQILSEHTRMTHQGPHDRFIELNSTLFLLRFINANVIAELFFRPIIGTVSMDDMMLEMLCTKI
hgDAF12 agonist: hgDAF-12 agonism, primary luciferase screen; 370,000 compounds, 1.8% hits; AID 687014; HEK293 GAL4-hgDAF12 UAS-luciferase reporter, agonist luminescence; normalized to butyrate control; activation, % at 6.8 µM;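 active = activation above a cutoff set at the mean of all screened compounds plus 3 SD, cut at about 10% in these data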;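 note: 0% = DMSO wells and 100% = sodium butyrate wells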
SMARCA2 activ: increases SMARCA2 function in MMTV reporter cells | activation, % at 9.1 µM | 370,000 compounds, 1% hits | MG213 cells, MMTV-luciferase reporter, dexamethasone, overnight | AID 652017; in the data active = activation above about 7.8%;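 note: 0% = vehicle wells and 100% = reference activator wells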
ssDAF-12 act: activators of S. stercoralis DAF-12 nuclear receptor; HEK293 ssDAF-12/GRIP1 lit1-tk-luc reporter, luminescence; % of 3 µM dafachronic acid response; activation, % at 6.8 µM; AID 652126; 370,000 compounds, 1% hits;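 active = activation above the mean over all tested compounds plus 3 SD, cut at about 0.9% in these data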;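 note: 0% = DMSO-only wells and 100% = 3 µM delta7-dafachronic acid wells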
DAX1 inh-2: inhibitors of DAX1 repression of SF-1 activated StAR promoter | HEK293T StAR-luciferase reporter, SF-1/DAX-1 repression relief | inhibition, % at 6.8 µM | 370,000 compounds, 1.1% hits;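 active = inhibition above the mean over all tested compounds plus 3 SD, cut at about 3.6% in these data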;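 note: 0% = DAX-1 cells with DMSO and 100% = cells lacking DAX-1 with DMSO; higher inhibition means more luminescence from relief of DAX-1 repression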
hcDAF-12 act: activators of H. contortus DAF-12 nuclear receptor | HEK293 hcDAF-12 lit1-tk-luc reporter, luminescence; 0% DMSO, 100% Δ7-dafachronic acid | activation, % at 6.8 µM | 370,000 compounds, 1.4% hits | AID 652067;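 active = activation above the mean of all tested compounds plus 3 SD, cut at about 5.5% in these data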;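 note: 100% = response to 3 µM Δ7-dafachronic acid high control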
DAX1 conf: NR0B1 (human) inhibition, confirmation; shares compounds with DAX1 inh-2; HEK293T StAR-promoter luciferase reporter, SF-1/DAX-1 repression; inhibition, % at 6.8 µM; 2,400 compounds, 87% hits; AID 652134;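 active = inhibition above the average of every tested compound plus 3 SD, cut at about 3.8% in these data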;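 note: 0% = DAX-1 cells with DMSO and 100% = no DAX-1 control cells with DMSO; active compounds raise luminescence by relieving repression of the StAR reporter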
SF1 mutant ctr: counter-screen for DAX1 inhibitors: nonselective inhibitors with SF-1 AF2 mutant | shares compounds with DAX1 inh-2 | HEK293 StAR-luciferase, luminescence | inhibition, % at 6.8 µM | 2,400 compounds, 78% hits;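 active = inhibition above the mean of all tested compounds plus 3 SD, cut at about 3% in these data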;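 note: 0% = DAX-1 transfected cells with DMSO and 100% = cells without DAX-1 with DMSO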
Starred values were filed as active, the others as inactive; . = not tested or not shown. Sampled rows, rich in hits. Any-hit rate of the full collection: about 4.8%.

SMILES	DAX1 inh-1	hgDAF12 agonist	SMARCA2 activ	ssDAF-12 act	DAX1 inh-2	hcDAF-12 act	DAX1 conf	SF1 mutant ctr
COc1ccc(C(=O)COC(=O)c2cccc(-n3cnnn3)c2)c(OC)c1	0	10	5	-1	4.6*	4	7.8*	4.4*
Cc1ccc(C(=O)N2c3ccccc3N=C(c3ccccc3)C2C(=O)NC(C)C)cc1 (centres undefined)	.	10	0	1.0*	2	3	.	.
CCN(c1cccc(C)c1)S(=O)(=O)c1cccc2nsnc12	-2	-2	-3	-2	-1	-3	.	.
COc1ccc(C(=O)Nc2nnc(SCC(=O)NCc3ccco3)s2)c(OC)c1	-2	10	-1	0	5.0*	2	5.5*	0
CN(C)c1ccc(/C=c2\sc3n(c2=O)CCCN=3)cc1	-1	4	-4	-1	3	4	.	.
CCc1ccc(C(=O)NCC2(c3ccccc3)CCOCC2)o1	1	13*	5	-1	4.6*	3	6.7*	3.4*
C=CCOc1c(Br)cc(/C=N/Nc2ccc(C(=O)O)cc2)cc1OCC	1	12*	5	-1	7.3*	4	13*	8.7*
Cc1ccc(C(=O)NCc2ccc(F)cc2)s1	1	3	-1	-1	0	0	.	.
C/C(=N\NC(=O)c1ccn(C)n1)c1ccco1	1	6	4	-1	1	3	.	.
O=C(Nc1nnc(-c2ccccc2)s1)c1ccccc1F	3	11*	1	0	5.5*	3	7.7*	5.2*
Cc1cccn2c(CN(C)C3CCOC3)c(C(=O)N3CCCCC3)nc12 (centres undefined)	4.3*	-1	-2	-1	0	1	.	.
CCCNC(=O)C1CCN(c2nc(C)cc(C)n2)CC1	-1	0	-3	-1	0	-1	.	.
C=CCN1C(=O)c2ccc(C(=O)NCCc3ccc(F)cc3)cc2C1=O	0	0	1	0	-1	3	.	.
COc1ccc(C(CNC(=O)c2cccc(S(=O)(=O)Nc3ccccc3OC)c2)N2CCCCC2)cc1 (centres undefined)	2	2	-2	-1	6.9*	0	5.9*	4.2*
O=C(NC1CCN(Cc2ccccc2)CC1)c1[nH]c(C(F)(F)F)nc1-c1ccccc1	.	-1	-2	-1	1	-1	.	.
COc1ccc(O)c(/C=C(\C#N)C(=O)Nc2cccnc2)c1	2	3	0	-1	0	-1	.	.
Cc1cc(Nc2ccc(Br)cc2)nc(-c2ccccc2O)n1	0	-2	-1	-1	-1	0	.	.
CC1(C)CC(=O)C2=C(C1)OC(N)=C(C#N)[C@@H]2c1ccccc1[N+](=O)[O-]	0	4	-5	1.5*	0	2	.	.
Cc1ccc(S(=O)(=O)N2CCN(CC(=O)N/N=C\c3ccc(O)c(O)c3)CC2)cc1	2	2	-4	-1	0	0	.	.
COc1ccc(NC(=S)N2CCC(C(O)(c3ccccc3)c3ccccc3)CC2)cc1	0	0	-1	0	0	-2	.	.
Cc1ccnc(NC(=O)c2ccc3c(c2)NC(=O)C(C)S3)c1 (centres undefined)	-2	6	0	0	11*	4	9.2*	3.9*
Cc1csc(NC(=O)c2nc3nc(C)cc(C)n3n2)n1	3	9	4	0	2	4	.	.
O=c1[nH]n(-c2ccccc2)c(=O)c(Cl)c1Cl	0	.	.	.	.	.	.	.
COc1ccccc1OCCCC(=O)Nc1nnc(C2CCCO2)s1 (centres undefined)	1	0	-2	-1	6.1*	1	4.2*	3.7*
O=S(=O)(N1CCCCC1)N1CCN(c2ccc(F)cc2)CC1	0	0	1	-2	0	0	.	.
SMILES	DAX1 inh-1	hgDAF12 agonist	SMARCA2 activ	ssDAF-12 act	DAX1 inh-2	hcDAF-12 act	DAX1 conf	SF1 mutant ctr
Cc1nn(-c2ccc(Cl)c(Cl)c2)c(=O)c2ccccc12	0	5	3	0	0	4	.	.
O=C(Nc1cccc(O)c1)c1noc2c1CCc1ccccc1-2	-2	9	0	0	7.0*	6.3*	16*	6.3*
Oc1ccccc1/C=N/Nc1nccnc1Cl	-3	4	1	-1	-2	1	.	.
Cc1cc(NC(=O)c2ccc(N3CCCC3)c([N+](=O)[O-])c2)no1	0	4	2	-2	0	-1	.	.
Cc1cc(N2CCCCCC2)nc(-c2ccccc2O)n1	0	2	-2	-1	-1	-1	.	.
COCCn1c(C)cc(C(=O)COC(=O)c2ccc(Cl)c(S(N)(=O)=O)c2)c1C	1	3	-1	-1	5.5*	2	8.7*	1
CCCCCCC[C@@H](C/C=C/CCC(=O)N(C)C/C(=C/Cl)C/C(=C\C(=O)N1CC(OC)=CC1=O)OC)OC	3	-12	7	0	19*	0	6.2*	-5
CCCn1c2ccccc2c2cnn(CC(=O)NCCCN3C(C)CCCC3C)c(=O)c21 (centres undefined)	-1	2	-4	-1	5.6*	0	-1	-1
CC(=O)Nc1ccc(S(=O)(=O)Oc2cccc(/C=C3\SC(N)=NC3=O)c2)cc1	1	3	-3	-1	0	-1	.	.
Cc1nc(-c2cccc(NC(=O)c3ccco3)c2)cs1	0	3	0	-1	4.7*	-2	2	0
O=C(/C=C/c1ccccc1)c1ccc(NC2=NCCCS2)cc1	0	5	5	-1	1	3	.	.
COc1ccc(-c2nc3ccccc3[nH]2)cc1	-2	12*	5	0	6.8*	5.8*	15*	6.1*
CC(=O)N1CCN(C(=O)c2cc3c(s2)CCCC3)CC1	0	2	0	0	4.6*	0	3	2
Cc1cc2ccccc2n1CCNC(=O)C1CC1	1	-2	1	0	-1	4	.	.
COc1ccc(N2CCN(CC(=O)Nc3ncc(C)s3)CC2)cc1	-1	-1	0	-1	0	0	.	.
COc1cc(NC(=O)c2ccc3c(SCC(=O)O)c4c(nc3c2)CCC4)cc(OC)c1OC	1	0	0	-1	1	-2	.	.
Cc1cc(C)cc(NC(=S)NC(=O)C2CC2)c1	1	1	1	-1	0	-2	.	.
